L3MBTL1 block – L3MBTL1 (human) inhibition; AlphaScreen L3MBTL1–H3K9me1 peptide binding; Potency, µM (titrated, usually from 57.1 µM), without a hit: at the top dose activity, negative = inhibition, usual class: inhibitors; hit rate 0.66% among 230,000; AID 485360; further: on the % scale 0 is the no-effect control and ±100 the full control effect; nearly all actives have a fitted effect of over 60% in size
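L3MBTL1 50 nM + b-AHA-H3(1-15)K9me1 75 nM, 30 min RT; compound added, 30 min RT; streptavidin donor/Ni-chelate acceptor beads 10 ug/mL each final, 30 min RT dark; AlphaScreen read.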
JMJD2A Tudor inh – blocks the human JMJD2A Tudor domain. O75164. AlphaScreen JMJD2A-Tudor / H3K4me3 peptide binding. Potency, µM (top dose mostly 114 µM), inactives show at the highest dose activity change, negative = inhibition, usual class: inhibitors. hit rate 4.4% among 390,000; further: on the % scale 0 is the no-effect control and ±100 the full control effect; nearly all actives have a fitted effect of over 50% in size
G9a inh – blocks human histone lysine methyltransferase G9a; Q96KQ7; G9a H3K9 monomethylation, AlphaScreen, 2 h; Potency, µM (doses to about 102 µM), inactives show at the highest dose activity, negative = inhibition, usual class: inhibitors; hit rate 8.8% among 350,000; further: on the % scale 0 is the no-effect control and ±100 the full control effect; nearly all actives have a fitted effect of over 75% in size
Target sequence (Q96KQ7 913-1193 limits assumed): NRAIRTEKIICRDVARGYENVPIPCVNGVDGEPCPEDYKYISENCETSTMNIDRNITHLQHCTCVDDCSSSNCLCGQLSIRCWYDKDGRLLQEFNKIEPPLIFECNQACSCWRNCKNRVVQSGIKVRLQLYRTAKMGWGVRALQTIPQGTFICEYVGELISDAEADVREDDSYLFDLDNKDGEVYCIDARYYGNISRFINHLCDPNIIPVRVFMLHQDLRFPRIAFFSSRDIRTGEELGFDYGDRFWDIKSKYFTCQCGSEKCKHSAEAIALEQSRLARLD
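G9a (20 nM) preincubated 15 min RT with compounds, then 500 nM biotinylated H3K9 peptide and 20 uM SAM added; 2 h RT reaction. Monomethyl-H3K9 product detected by AlphaScreen with anti-H3K9me1 antibody, streptavidin donor and anti-rabbit IgG acceptor beads.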
HP1b binding inh – HP1-beta chromodomain-methylated histone interaction inhibition; P83916; AlphaScreen HP1-beta / biotin-H3K9me3 peptide binding; Potency, µM (highest dose often 114 µM), for the others: top-dose activity change, negative = inhibition, most hits filed as inhibitors; hit rate 0.56% among 390,000; further: nearly all actives have a fitted effect of over 70% in size
Target sequence (P83916 whole entry, looked up): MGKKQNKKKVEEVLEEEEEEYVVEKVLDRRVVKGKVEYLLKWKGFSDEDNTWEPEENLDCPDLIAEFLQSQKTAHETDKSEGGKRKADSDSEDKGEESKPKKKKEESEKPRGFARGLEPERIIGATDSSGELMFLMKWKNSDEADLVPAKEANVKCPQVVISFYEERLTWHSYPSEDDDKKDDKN
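HP1-beta protein (50 nM final) preincubated 30 min at room temperature with biotinylated H3(1-18)K9me3 peptide (50 nM) in PBS pH 7.4, 0.01% Tween-20, then compound added for 30 min. AlphaScreen streptavidin donor/nickel chelate acceptor beads (10 ug/mL final), 30 min dark, luminescence read.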
BAZ2B inh – BAZ2B (human) inhibition; AlphaScreen BAZ2B-H3K14Ac peptide displacement; Potency, µM (highest dose often 114 µM), inactives show at the top dose activity change, negative = inhibition, actives largely listed as inhibitors; hit rate 4.4% among 360,000; AID 504333; further: on the % scale 0 is the no-effect control and ±100 the full control effect; nearly all actives have a fitted effect of over 60% in size
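AlphaScreen displacement: compounds (up to 110uM) incubated 30 min at room temperature with a preformed 50 nM BAZ2B/50 nM biotinylated H3K14Ac peptide complex in PBS pH 7.4 with Tween-20. Donor and acceptor beads at 10 ug/mL final added, 20 min light-protected before reading.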
Sfp inh – Sfp phosphopantetheinyl transferase inhibition; Q9F4F7; Biochemical Sfp PPTase activity, qHTS; Potency, µM, for the others: largest response in the series, negative = inhibition, usual class: inhibitors; hit rate 3.5% among 310,000; AID 1490;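 further: the enzyme is Sfp with the accession as filed and its product quenches rhodamine fluorescence; 0% = enzyme reaction without inhibitor and -100% = no enzyme wells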
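Compounds were incubated with enzyme (final 15 nM) for 15 min at room temperature before substrate addition started the reaction. Fluorescence at 525 nm excitation, 598 nm emission was recorded immediately and after 30 minutes.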
Starred values were filed as active, the others as inactive; ! = not confirmed by another sample; [ ] = another dose, or the depositor's remark. Hits are enriched below; roughly 12% of the tested compounds scored in any of these assays. The call rests on the fitted dose curve; in most records, active means well fitted curve in the direction sought with a large enough effect; inconclusive means small, poorly fitted or top-dose-only effect, or another doubt; inactive means no such curve, though single readings can be large; an effect the other way counts as inactive or inconclusive. Potency means the concentration at half of the fitted maximal effect.

COc1ccc(CCN(C)CCCN2CC(c3ccccc3)CC2=O)cc1OC (stereo unspecified) was read as JMJD2A Tudor inh 25µM*, G9a inh 50µM*, HP1b binding inh -9%, BAZ2B inh inconclusive and Sfp inh -19%.
For CN(C)c1ccc(S(=O)(=O)N2CCCCC2)cc1NC(=O)CN1C(=O)NC2(CCCC2)C1=O the results were L3MBTL1 block -5%, JMJD2A Tudor inh -17%, G9a inh 14µM*, HP1b binding inh 21% and BAZ2B inh 10%.
Screening O=c1cc(N2CCN(Cc3ccccc3)CC2)[nH]c(=O)n1-c1cccc(C(F)(F)F)c1 returned L3MBTL1 block -22%, JMJD2A Tudor inh -15%, G9a inh -12%[59 µM], HP1b binding inh 7%, BAZ2B inh -3% and Sfp inh 10%.
Screening CCCCCC(=O)NNC(=O)c1ccc(-c2ccccc2)cc1 returned L3MBTL1 block -11%, JMJD2A Tudor inh -17%, G9a inh 9%[59 µM], HP1b binding inh 20%, BAZ2B inh 4% and Sfp inh -3%.
`O=C(COC(=O)CC1CC2CCC1C2)Nc1ccccc1[N+](=O)[O-]` (stereo unspecified) gave L3MBTL1 block -21%, JMJD2A Tudor inh 50µM* and HP1b binding inh inconclusive.
Screening COc1ccc(N2CC3=C(C2=O)C(c2ccc(O)c(OC)c2)NC(=O)N3C)cc1 (stereo unspecified) returned JMJD2A Tudor inh -6%, G9a inh 12%[59 µM], HP1b binding inh 24% and BAZ2B inh -18%.
For COCCn1c(=S)[nH]c2cc(C(=O)NC(C)C)ccc2c1=O the results were L3MBTL1 block -4%, JMJD2A Tudor inh inconclusive, G9a inh 11µM*, HP1b binding inh 32%, BAZ2B inh inconclusive and Sfp inh 21%.
For CCOc1ccccc1NC(=O)CN1CCCCCC1 the results were L3MBTL1 block 7%, JMJD2A Tudor inh 3.2µM*, HP1b binding inh -13%, BAZ2B inh 50µM* and Sfp inh -22%.
For CCCn1c(=O)c2sccc2n2c(CCCC(=O)Nc3cccc(CC)c3)nnc12 the results were JMJD2A Tudor inh -2%, G9a inh -1%[59 µM], HP1b binding inh 36% and BAZ2B inh -20%.
CCNc1ncc2nc(-c3ccc(F)cc3)c(=O)n(CCOC)c2n1 was read as G9a inh -1%[0.501 µM] and Sfp inh 18%.
Nc1nnc(-c2cccc([N+](=O)[O-])c2)s1 was read as L3MBTL1 block 15%, JMJD2A Tudor inh -1%[57.1 µM], G9a inh 0%, HP1b binding inh 43%, BAZ2B inh 5% and Sfp inh 16%.
For COC(=O)c1ccc2c(=O)n(Cc3ccc(C(=O)NCCCN4CCOCC4)cc3)c(=S)[nH]c2c1 the results were JMJD2A Tudor inh -16%, G9a inh inconclusive, HP1b binding inh 25%, BAZ2B inh -14% and Sfp inh 10%.
For Cc1ccccc1OCC(=O)N/N=C/c1ccc(N2CCOCC2)o1 the results were JMJD2A Tudor inh inconclusive, G9a inh 8%[0.501 µM], HP1b binding inh -15%, BAZ2B inh inconclusive and Sfp inh 20µM*.
`C/C(=N\NC(N)=S)C1C2C3CC4C5CC(C42)C1C53` (stereo unspecified) gave JMJD2A Tudor inh -10%, G9a inh 40µM*, HP1b binding inh 26%, BAZ2B inh -38% and Sfp inh 9%.
For COc1ccc(C(=O)NC(=S)N2CCN(C)CC2)cc1Br the results were L3MBTL1 block 1%, JMJD2A Tudor inh -7%, G9a inh 45µM*, HP1b binding inh 29%, BAZ2B inh -26% and Sfp inh -14%.
For NC(=O)c1cccnc1Oc1cccc(Cl)c1 the results were JMJD2A Tudor inh 20µM*, G9a inh 1%[12.7 µM], HP1b binding inh inconclusive, BAZ2B inh 16% and Sfp inh -7%.
COCCn1c(CN2CCc3ccccc3C2)nc2c1c(=O)n(C)c(=O)n2C was read as L3MBTL1 block 3%, JMJD2A Tudor inh -2%, HP1b binding inh 33%, BAZ2B inh -5% and Sfp inh 9%.
Screening O=C(NCc1ccc(F)cc1)c1cnc(N2CCOCC2)c2ccccc12 returned JMJD2A Tudor inh 1%, G9a inh 5%[59 µM], HP1b binding inh 31%[57 µM] and BAZ2B inh 11%.
For COc1ccccc1CN1CCSCC1 the results were JMJD2A Tudor inh 6.3µM*, G9a inh inconclusive, HP1b binding inh 71µM*, BAZ2B inh 50µM* and Sfp inh -9%.
For COC(=O)c1ccc(-n2c(CCC(=O)O)ccc2-c2ccc(C)cc2)cc1 the results were JMJD2A Tudor inh inconclusive, G9a inh 14µM*!, HP1b binding inh 13%, BAZ2B inh 45µM* and Sfp inh 5%.
For COc1ccc(-c2nnc(C3CCN(C(=O)c4ccccc4F)CC3)o2)cc1 the results were JMJD2A Tudor inh 56µM*, G9a inh 14µM*, HP1b binding inh -3% and BAZ2B inh inconclusive.
For CC(=O)N1N=C(c2ccco2)CC1c1cccs1 (stereo unspecified) the results were L3MBTL1 block -4%, JMJD2A Tudor inh -13%, G9a inh inconclusive, HP1b binding inh 22%, BAZ2B inh 14% and Sfp inh inconclusive.
For Cc1ccc(S(=O)(=O)n2nc(C)c(Br)c2C)c(C)c1C the results were L3MBTL1 block -1%, JMJD2A Tudor inh 58%, G9a inh 71µM*, HP1b binding inh 139%, BAZ2B inh 6% and Sfp inh 5%.
For S=c1[nH]nc(-c2cccs2)n1/N=C/c1cn(-c2ccccc2)nc1-c1cccs1 the results were JMJD2A Tudor inh inconclusive, HP1b binding inh -20%, BAZ2B inh inconclusive and Sfp inh -3%.
For Cc1ccc(-n2nc(C)c3c(C(F)(F)F)cc(-c4cccnc4)nc32)cc1Cl the results were JMJD2A Tudor inh 8%, G9a inh 7%[59 µM], HP1b binding inh 45% and BAZ2B inh 3%.
For O=C(Nc1ccc2oc(-c3ccc(Br)cc3)nc2c1)c1cc2ccccc2o1 the results were JMJD2A Tudor inh -8%, G9a inh 4%[59 µM], HP1b binding inh 33% and BAZ2B inh 4%.
